Structures can show the parent of a compound that is named as a salt. ± gives the standard deviation of the averaged measurements.
What was measured:
[1] = system: Saccharomyces cerevisiae BY4741 SeMeCo community; assay: mean cell size (pixel area) (pixels); higher = larger cells; conditions: 10 µM; 24 h; SM minimal medium
Method in brief: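 For 24 h, 70 µl of yeast culture diluted to OD600 = 0.3 from an overnight preculture at OD600 = 1.0 was kept in SM medium in 384-well plates acoustically predosed with drug, final 10 µM. The strain was Saccharomyces cerevisiae BY4741 forming a fluorescent community of four plasmids, each complementing one auxotrophy and carrying a fluorescent marker. Automated confocal microscopy of paraformaldehyde-fixed cells, analysed in Harmony, provided mean cell pixel area per well, which was averaged over 3 replicates. Same SeMeCo high-content imaging drug screen: Selleck FDA-approved drugs at 10 µM, 24 h in SM medium, 384-well plates, 3 replicates.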

[2] = system: Saccharomyces cerevisiae BY4741 SeMeCo community; assay: z-score of prototroph abundance vs DMSO median; higher = larger share of this subpopulation than in DMSO controls; conditions: 10 µM; 24 h; SM minimal medium; subpopulation (auxotrophy): Prototroph
Method in brief: (§1)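 Automated confocal microscopy of paraformaldehyde-fixed cells was used to follow a Saccharomyces cerevisiae BY4741 community carrying four plasmids, each restoring one auxotrophy and encoding a distinct fluorescent protein. The community was pre-grown overnight to OD600 1.0, diluted to 0.3, and added at 70 µl to 384-well plates acoustically predosed with library drugs (10 µM final) for 24 h of growth in minimal SM medium. Single-auxotroph fluorescent strains set thresholds and autofluorescence correction, and each subpopulation's abundance was scored as a z-score against the vehicle-well median.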

[3] = system: Saccharomyces cerevisiae BY4741 SeMeCo community; assay: z-score of subpopulation abundance vs DMSO median, subpopulation auxotrophic for M; higher = larger share of this subpopulation than in DMSO controls; conditions: 10 µM; 24 h; SM minimal medium; subpopulation (auxotrophy): M
Method in brief: as §1

[4] = system: Saccharomyces cerevisiae BY4741 SeMeCo community; assay: z-score of subpopulation abundance vs DMSO median, subpopulation auxotrophic for U; higher = larger share of this subpopulation than in DMSO controls; conditions: 10 µM; 24 h; SM minimal medium; subpopulation (auxotrophy): U
Method in brief: as §1

[5] = system: Saccharomyces cerevisiae BY4741 SeMeCo community; assay: z-score of subpopulation abundance vs DMSO median, subpopulation auxotrophic for LM; higher = larger share of this subpopulation than in DMSO controls; conditions: 10 µM; 24 h; SM minimal medium; subpopulation (auxotrophy): LM
Method in brief: as §1

[6] = system: Saccharomyces cerevisiae BY4741 SeMeCo community; assay: z-score of subpopulation abundance vs DMSO median, subpopulation auxotrophic for HM; higher = larger share of this subpopulation than in DMSO controls; conditions: 10 µM; 24 h; SM minimal medium; subpopulation (auxotrophy): HM
Method in brief: as §1

[7] = system: Saccharomyces cerevisiae BY4741 SeMeCo community; assay: z-score of subpopulation abundance vs DMSO median, subpopulation auxotrophic for HU; higher = larger share of this subpopulation than in DMSO controls; conditions: 10 µM; 24 h; SM minimal medium; subpopulation (auxotrophy): HU
Method in brief: as §1

[8] = system: Saccharomyces cerevisiae BY4741 SeMeCo community; assay: z-score of subpopulation abundance vs DMSO median, subpopulation auxotrophic for UM; higher = larger share of this subpopulation than in DMSO controls; conditions: 10 µM; 24 h; SM minimal medium; subpopulation (auxotrophy): UM
Method in brief: as §1

[9] = system: Saccharomyces cerevisiae BY4741 SeMeCo community; assay: z-score of subpopulation abundance vs DMSO median, subpopulation auxotrophic for HL; higher = larger share of this subpopulation than in DMSO controls; conditions: 10 µM; 24 h; SM minimal medium; subpopulation (auxotrophy): HL
Method in brief: as §1

[10] = system: Saccharomyces cerevisiae BY4741 SeMeCo community; assay: z-score of subpopulation abundance vs DMSO median, subpopulation auxotrophic for HLU; higher = larger share of this subpopulation than in DMSO controls; conditions: 10 µM; 24 h; SM minimal medium; subpopulation (auxotrophy): HLU
Method in brief: as §1

[11] = system: Saccharomyces cerevisiae BY4741 SeMeCo community; assay: z-score of subpopulation abundance vs DMSO median, subpopulation auxotrophic for HLM; higher = larger share of this subpopulation than in DMSO controls; conditions: 10 µM; 24 h; SM minimal medium; subpopulation (auxotrophy): HLM
Method in brief: as §1

[12] = system: Saccharomyces cerevisiae BY4741 SeMeCo community; assay: z-score of subpopulation abundance vs DMSO median, subpopulation auxotrophic for HUM; higher = larger share of this subpopulation than in DMSO controls; conditions: 10 µM; 24 h; SM minimal medium; subpopulation (auxotrophy): HUM
Method in brief: as §1

[13] = system: Saccharomyces cerevisiae BY4741 SeMeCo community; assay: z-score of subpopulation abundance vs DMSO median, subpopulation auxotrophic for LUM; higher = larger share of this subpopulation than in DMSO controls; conditions: 10 µM; 24 h; SM minimal medium; subpopulation (auxotrophy): LUM
Method in brief: as §1

[14] = system: Saccharomyces cerevisiae BY4741 SeMeCo community; assay: z-score of subpopulation abundance vs DMSO median, subpopulation auxotrophic for HLUM; higher = larger share of this subpopulation than in DMSO controls; conditions: 10 µM; 24 h; SM minimal medium; subpopulation (auxotrophy): HLUM
Method in brief: as §1

[15] = system: Saccharomyces cerevisiae BY4741 SeMeCo community; assay: z-score of subpopulation abundance vs DMSO median, subpopulation auxotrophic for L; higher = larger share of this subpopulation than in DMSO controls; conditions: 10 µM; 24 h; SM minimal medium; subpopulation (auxotrophy): L
Method in brief: as §1

[16] = system: Saccharomyces cerevisiae BY4741 SeMeCo community; assay: z-score of subpopulation abundance vs DMSO median, subpopulation auxotrophic for H; higher = larger share of this subpopulation than in DMSO controls; conditions: 10 µM; 24 h; SM minimal medium; subpopulation (auxotrophy): H
Method in brief: as §1

[17] = system: Saccharomyces cerevisiae BY4741 SeMeCo community; assay: z-score of subpopulation abundance vs DMSO median, subpopulation auxotrophic for LU; higher = larger share of this subpopulation than in DMSO controls; conditions: 10 µM; 24 h; SM minimal medium; subpopulation (auxotrophy): LU
Method in brief: as §1

SMILES	mean cell size [1]	z-score of prototroph abundance [2]	z-score of subpopulation abundance [3]	z-score of subpopulation abundance [4]	z-score of subpopulation abundance [5]	z-score of subpopulation abundance [6]	z-score of subpopulation abundance [7]	z-score of subpopulation abundance [8]	z-score of subpopulation abundance [9]	z-score of subpopulation abundance [10]	z-score of subpopulation abundance [11]	z-score of subpopulation abundance [12]	z-score of subpopulation abundance [13]	z-score of subpopulation abundance [14]	z-score of subpopulation abundance [15]	z-score of subpopulation abundance [16]	z-score of subpopulation abundance [17]
CN1CC2c3ccccc3Oc3ccc(Cl)cc3C2C1 (configuration not stated) [Asenapine maleate]	12.34 ± 0.11	0.14	-0.45	-0.5	0.5	-0.76	-0.59	-0.2	0.5	0.37	-0.53	0.01	0.42	0.32	–	–	–
COC(=O)C1=C(C)NC(C)=C(C(=O)OC(C)(C)CN(C)CCC(c2ccccc2)c2ccccc2)C1c1cccc([N+](=O)[O-])c1 (configuration not stated) [Lercanidipine hydrochloride]	12.3 ± 0.19	-0.42	0.32	-1.5	1.89	2.19	-0.84	-1.34	1.84	0.32	–	0.37	0.24	-0.22	1.4	2.45	–
Cc1c(Cl)cccc1Nc1ccccc1C(=O)O [Tolfenamic Acid]	12.7 ± 0.24	1.21	-0.25	0.15	-1.47	-1.11	-0.34	-0.9	-0.69	-1.46	–	-0.87	-1.95	-1.09	-2.08	-1.01	–
O=C1C(CC[S+]([O-])c2ccccc2)C(=O)N(c2ccccc2)N1c1ccccc1 (racemic) [(+/-)-Sulfinpyrazone]	12.5 ± 0.2	0.12	–	-0.3	0.26	0.14	-0.49	0.41	-0.17	0.61	0.61	0.22	0.05	-0.47	-0.72	-0.21	0.28
OC(Cn1cncn1)(Cn1cncn1)c1ccc(F)cc1F [Fluconazole]	11.98 ± 0.059	–	-1.85	-0.29	-0.76	-1.78	-1.49	-0.52	-1.18	-1.51	-1.07	-1.16	–	-1.38	–	-2.16	–
Cc1c(-c2ccc(O)cc2)n(Cc2ccc(OCCN3CCCCCC3)cc2)c2ccc(O)cc12 [Bazedoxifene HCl]	12.54 ± 0.11	-0.43	0.94	–	0.49	1.47	-0.01	-0.08	–	-0.15	–	-0.15	0.03	-0.25	-0.9	1.47	–
NC(=O)[C@@H]1CC[C@@H]2CN1C(=O)N2OS(=O)(=O)O [Avibactam sodium]	12.68 ± 0.1	-0.66	0.79	0.13	0.78	–	-0.2	0.5	-0.05	0.1	0.54	-0.02	0.46	1.05	–	-0.62	–
Cc1ccc(Cl)c(Nc2ccccc2C(=O)O)c1Cl [Meclofenamate Sodium]	12.7 ± 0.19	–	0.25	-0.1	-0.57	-0.47	-0.21	-0.07	-0.49	-0.7	-0.85	-0.63	–	-0.31	–	–	–

From the supplement of paper PMC8975748
